From PubChem
This is a sample that favours compounds with a hit; in the whole collection about 1.8% have one here.
TrxR1 substrate = qHTS Assay for Substrates of Mammalian Selenoprotein Thioredoxin Reductase 1 (TrxR1): qHTS. Thioredoxin reductase 1, cytoplasmic (Rattus norvegicus), O89049. purified TrxR1 substrate turnover, NADPH consumption readout. Potency, µM (titrated, usually from 114 µM). hit rate 0.01% among 390,000. AID 588456, 2011; note: nearly all actives have a fitted effect of over 50% in size
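Rat TrxR1, dispensed at 90 nM, was prereduced with 400 uM NADPH (final) for 5 min at ~22 deg C, then incubated with compound 15 min before 400 uM selenite. A first-read NADPH fluorescence drop versus no-compound background flagged substrates.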
VDR inhibitor = Inhibitors of the vitamin D receptor (VDR): qHTS. VDR-SRC2-3 peptide fluorescence polarization, 2 h. Potency, µM, most hits filed as inhibitors. hit rate 0.93% among 400,000. AID 504847, 2011
Target sequence (P11473 whole entry, looked up): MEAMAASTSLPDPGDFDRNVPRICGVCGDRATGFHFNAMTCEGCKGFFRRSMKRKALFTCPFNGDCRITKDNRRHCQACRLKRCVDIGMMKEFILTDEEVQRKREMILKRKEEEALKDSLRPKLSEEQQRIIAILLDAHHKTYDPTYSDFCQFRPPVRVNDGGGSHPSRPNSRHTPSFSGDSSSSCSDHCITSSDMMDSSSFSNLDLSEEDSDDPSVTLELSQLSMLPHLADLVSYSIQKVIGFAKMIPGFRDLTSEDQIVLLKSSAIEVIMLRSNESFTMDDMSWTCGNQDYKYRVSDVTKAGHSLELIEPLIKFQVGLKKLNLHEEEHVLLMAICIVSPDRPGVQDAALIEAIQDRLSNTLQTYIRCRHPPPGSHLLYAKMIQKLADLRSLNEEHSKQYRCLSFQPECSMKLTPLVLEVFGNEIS
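Signal is fluorescence polarization, reporting how far test compounds block the interaction of VDR with the SRC2-3 coregulator peptide after a 2 h room-temperature incubation.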
KAT2A inh = qHTS Assay for Inhibitors of GCN5L2. hit rate 0.21% among 390,000. GCN5L2 HAT assay, ThioGlo1 CoA-SH fluorescence. Potency, µM (top dose mostly 58.9 µM), actives largely listed as inhibitors. Histone acetyltransferase KAT2A (Homo sapiens), Q92830
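qHTS, 1536-well. 20nM enzyme, pH 7.5 HEPES/EDTA/Tween-20 buffer; 15 min compound preinc., RT. Start: 75uM H3(1-25), 70uM AcCoA, 50uM ThioGlo1. Read Ex340/Em540 at t=0 (autofluorescence flag) and t=20 min.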
TrxR1 inh = qHTS Assay for Inhibitors of Mammalian Selenoprotein Thioredoxin Reductase 1 (TrxR1): qHTS; Potency, µM (highest dose often 114 µM), actives largely listed as inhibitors; hit rate 1% among 390,000; recombinant rTrxR1, NADPH fluorescence consumption, selenite substrate; AID 588453, 2011; note: nearly all actives have a fitted effect of over 65% in size
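Rat TrxR1 (90 nM in the dispensed reagent) was pre-reduced with 400 uM NADPH for 5 min at room temperature, then incubated with compound for 15 min. After 400 uM selenite was added, NADPH fluorescence (Ex 340/Em 450 nm) was followed for 8 min.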
VDR confirm = qHTS for Inhibitors of the vitamin D receptor (VDR): Hit Validation in Primary Screen; shares compounds with VDR inhibitor; VDR-coactivator inhibition assay, qHTS confirmation; Potency, µM, hits mostly inhibitors; hit rate 89% among 840; AID 602199, 2012
VDR FP = qHTS for Inhibitors of the vitamin D receptor (VDR): Hit Validation using a Fluorescein Assay | Potency, µM (highest dose often 57.1 µM), usual class: inhibitors | AID 602200, 2012 | hit rate 48% among 840 | VDR-coactivator binding, fluorescein fluorescence polarization | shares compounds with VDR inhibitor
VDR bla = qHTS for Inhibitors of the vitamin D receptor (VDR): Hit Validation using a Beta-Lactamase Assay; VDR beta-lactamase reporter cells, FRET ratio; cells co-treated with VDR agonist LG190178; Potency, µM (doses to about 46.1 µM), hits mostly inhibitors; shares compounds with VDR inhibitor; AID 602202, 2012; hit rate 23% among 840
VDR viability = qHTS for Inhibitors of the vitamin D receptor (VDR): Hit Validation using a Cytotoxicity Assay; shares compounds with VDR inhibitor; cytotoxicity counter-screen, cell viability, qHTS; Potency, µM (series often up to 48.3 µM), actives largely listed as cytotoxic; hit rate 18% among 840; AID 602204, 2012; note: nearly all actives have a fitted effect of over 75% in size
Each line names hits and unclear results; the compound was inactive in the other large screens (follow-up assays come after a bar, where shown). Calls come from the whole dose curve; as a rule, active = well fitted curve in the direction sought with a large enough effect; inconclusive = small, poorly fitted or top-dose-only effect, or another doubt; inactive = no such curve, though single readings can be large; an effect the other way counts as inactive or inconclusive.

O=C(Nc1cccc(Cl)c1)N1CCOCC1	none
Cc1onc(-c2ccccc2)c1C(=O)Nc1nnc(COc2ccc(Cl)cc2)s1	VDR inhibitor 20µM, KAT2A inh inconclusive | VDR confirm 6.7 | VDR FP inconclusive | VDR bla inactive | VDR viability inactive
O=S(=O)(/N=C(\Sc1ccc(Cl)cc1)c1ccccc1)c1ccccc1	VDR inhibitor inconclusive, TrxR1 inh inconclusive | VDR confirm 7.1 | VDR FP 22µM | VDR bla inactive | VDR viability inactive
COc1ccc(-c2nc(C#N)c(NCCCN3CCOCC3)o2)cc1	none
CN(C)c1ccc(C(=S)N2CCN(c3ccc([N+](=O)[O-])cc3)CC2)cc1	VDR inhibitor 79µM, KAT2A inh inconclusive | VDR confirm 27 | VDR FP inconclusive | VDR bla inactive | VDR viability inactive
CC(C)CC(C(=O)NCc1ccc(F)cc1)N1Cc2ccccc2C1=O (configuration not stated)	none
COc1cc(/C=c2\[nH]c(=O)/c(=C/c3cc(OC)c(OC)c(OC)c3)[nH]c2=O)cc(OC)c1OC	none (no result: VDR inhibitor, KAT2A inh)
COCCCNC(=O)c1ccc2c3c(onc13)-c1ccccc1C2=O	VDR inhibitor 35µM | VDR confirm 3.8 | VDR FP inconclusive | VDR bla inconclusive | VDR viability inconclusive
COC(=O)c1sc(=S)n(-c2cc(F)ccc2F)c1N	VDR inhibitor 79.4µM | VDR confirm 18.9 | VDR FP inconclusive | VDR bla inactive | VDR viability inactive
COC(=O)CC1Oc2ccc(F)cc2-n2cc(-c3ccc(Cl)cc3)nc21 (configuration not stated)	none
Cc1ccc(C(=O)Oc2oc(-c3ccco3)nc2C=Nc2ccc(Cl)cc2)cc1	VDR inhibitor 50.1µM, TrxR1 inh 1.78µM | VDR confirm 10.6 | VDR FP inconclusive | VDR bla inactive | VDR viability inactive
CCOC(=O)COc1c(OC)cc(Cl)cc1C1NC(=O)NC(C)=C1C(C)=O (configuration not stated)	none
CCS(=O)(=O)c1ccc2oc(Nc3ccc(C(C)C)cc3)nc2c1	VDR inhibitor 39.8µM | VDR confirm 8.44 | VDR FP 3.98µM | VDR bla inactive | VDR viability inactive
CCS(=O)(=O)c1ncc(Cl)c(C(=O)N2CCN(c3cccc(Cl)c3)CC2)n1	VDR inhibitor 8.9µM, TrxR1 inh 0.4µM | VDR confirm 2.8 | VDR FP 2.8µM | VDR bla 2.9µM | VDR viability 9.5µM
Cc1ccc(N2OC3C(=O)NC(=O)C3C2c2ccco2)cc1 (configuration not stated)	none
CC1=NN(c2ccccc2)C(=O)/C1=C\C=C\c1ccccc1	VDR inhibitor 39.8µM, KAT2A inh inconclusive | VDR confirm 18.9 | VDR FP inconclusive | VDR bla inconclusive | VDR viability inactive
COc1ccc(C(=O)/C=C/C(=O)N(CC(=O)NC2CCCCC2)CC2CCCO2)c(O)c1 (configuration not stated)	VDR inhibitor 8.91µM, TrxR1 inh 1.26µM | VDR confirm 6.7 | VDR FP inconclusive | VDR bla 13µM | VDR viability 14.6µM
O=C(Nc1ccc2nc(-c3cccs3)c(-c3cccs3)nc2c1)N1CCCC1	none (no result: KAT2A inh)
Cc1cccnc1NCc1ccc(O)c2ncccc12	TrxR1 inh inconclusive
O=[N+]([O-])c1ccc(C2=Nn3c(Cn4nnc5ccccc54)nnc3SC2)cc1	VDR inhibitor inconclusive | VDR confirm inconclusive | VDR FP 8.9µM | VDR bla inactive | VDR viability inconclusive
CCOc1cc(/C=C\c2[nH]c(=O)[nH]c(=O)c2[N+](=O)[O-])ccc1OC(C)CC (configuration not stated)	VDR inhibitor 11.2µM | VDR confirm 8.44 | VDR FP inactive | VDR bla inconclusive | VDR viability inactive
O=C(c1cnn2c1NC(=C1CC1)C=C2C(F)F)N1CCc2ccccc21	none (no result: VDR inhibitor, KAT2A inh)
COc1cccc(NC(=O)CSc2nnc3scc(-c4ccc(Cl)cc4)n23)c1	none
COc1cccc(/C=C/c2[nH]c(=O)[nH]c(=O)c2[N+](=O)[O-])c1O	VDR inhibitor 22.4µM | VDR confirm 21.2 | VDR FP inconclusive | VDR bla inactive | VDR viability inactive
Cc1ccc(S(=O)(=O)N2CCN(c3nc(N(C)c4cc(Cl)ccc4O)nc4ccccc34)CC2)cc1	none (no result: VDR inhibitor, KAT2A inh)
Nc1cccc2c1C(=O)N(C(=O)/C=C/c1cccc(Br)c1)C2=O	VDR inhibitor 39.8µM, TrxR1 inh 20µM | VDR confirm 9.47 | VDR FP 4.47µM | VDR bla inactive | VDR viability inactive
Cn1c(N)c(C(=O)Nc2ccc(-c3ccccc3)cc2)sc1=S	VDR inhibitor inconclusive | VDR confirm 17.8 | VDR FP 22.4µM | VDR bla inconclusive | VDR viability inconclusive
Cc1ccc(C)c(-n2c(CCC(=O)O)ccc2-c2ccc(Cl)cc2)c1	VDR inhibitor inconclusive
CC(C)c1nnc(NC(=O)c2nc(SCc3ccc(F)cc3)ncc2Cl)s1	none
O=C(Oc1oc(-c2ccco2)nc1C=Nc1ccccc1)c1ccco1	VDR inhibitor 28.2µM, TrxR1 inh 2.24µM | VDR confirm 5.97 | VDR FP inconclusive | VDR bla inconclusive | VDR viability inactive
